Measured values published in the supplement of paper PMC10849652.
The full data set covers some 7,900 targets. This sample favours those with a hit. About 0.6% of all pairs of compound and target were hits.

How the values were obtained:
Assay in all cases: log2 fold change, soluble protein after heating vs DMSO (PISA); higher = thermal stabilisation; K562 cells, 10 uM, 30 min; active = over 0.2 and 3.5 SD of the protein, either way, in both replicates (recomputed)
[1] = compound: C1=CC=C(C=C1)[C@H](COC2=CC3=C(C=C2)NC(=O)N3)NC(=O)C4=CC=CN(C4=O)CC5=CC(=C(C=C5)F)F
In short: (§1)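 K562 cells at 2×10^6 cells/mL were treated for 30 min with 10 μM compound, and aliquots were heated for 3 min over 48°C-58°C before pooling. Extraction used PBS with 0.5% NP-40 at 4°C, and soluble protein was the supernatant after 21,000xg for 90 min, measured by TMTpro 16plex LC-MS/MS with channel sums equalised. Thermal stability values, relative to control samples and from duplicates, are log2 fold changes.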

[2] = compound: CC1=C(SC2=C1C(=N[C@H](C3=NN=C(N32)C)CC(=O)N)C4=CC=C(C=C4)Cl)C
In short: as §1

[3] = compound: CC1=C2C(=CC=C1)N=C(N(C2=O)C3=CC=CC=C3C)CN4C=NC5=C(N=CN=C54)N
In short: as §1

[4] = compound: Cc1sc2c(c1C)C(c1ccc(Cl)cc1)=N[C@@H](CC(=O)OC(C)(C)C)c1nnc(C)n1-2
In short: as §1

[5] = compound: c1ccc([C@@H]2C[C@H]2NC2CCNCC2)cc1
In short: as §1

Measured: log2 fold change

GCLM (UniProt P48507)
Chain of UniProt P48507 (P48507 whole entry, looked up): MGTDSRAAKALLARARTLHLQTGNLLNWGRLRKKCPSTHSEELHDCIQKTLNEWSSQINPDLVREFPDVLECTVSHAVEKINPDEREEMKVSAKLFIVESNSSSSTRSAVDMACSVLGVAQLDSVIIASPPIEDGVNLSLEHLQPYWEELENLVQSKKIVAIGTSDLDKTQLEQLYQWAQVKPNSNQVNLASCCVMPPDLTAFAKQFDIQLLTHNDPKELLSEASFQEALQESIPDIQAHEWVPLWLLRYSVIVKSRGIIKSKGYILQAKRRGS
inactive: [1] -0.014 | [2] 0.062 | [3] 0.108 | [4] 0 | [5] -0.053

FARS2 (UniProt O95363)
Chain of UniProt O95363 (O95363 whole entry, looked up): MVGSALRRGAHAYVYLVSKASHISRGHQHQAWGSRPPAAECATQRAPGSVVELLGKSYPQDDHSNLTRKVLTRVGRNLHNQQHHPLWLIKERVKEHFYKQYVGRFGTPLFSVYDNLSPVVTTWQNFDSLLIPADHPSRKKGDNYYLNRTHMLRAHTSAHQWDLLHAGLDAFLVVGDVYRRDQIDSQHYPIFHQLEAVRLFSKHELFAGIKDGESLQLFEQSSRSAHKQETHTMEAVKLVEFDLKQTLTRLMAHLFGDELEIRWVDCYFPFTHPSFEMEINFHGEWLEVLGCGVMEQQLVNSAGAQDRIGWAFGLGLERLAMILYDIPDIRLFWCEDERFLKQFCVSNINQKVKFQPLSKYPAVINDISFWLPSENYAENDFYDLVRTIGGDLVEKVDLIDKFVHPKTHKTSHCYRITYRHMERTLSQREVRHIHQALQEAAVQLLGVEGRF
inactive: [1] -0.021 | [2] 0.022 | [3] 0.006 | [4] 0.069 | [5] -0.018

FIS1 (UniProt Q9Y3D6)
Chain of UniProt Q9Y3D6 (Q9Y3D6 whole entry, looked up): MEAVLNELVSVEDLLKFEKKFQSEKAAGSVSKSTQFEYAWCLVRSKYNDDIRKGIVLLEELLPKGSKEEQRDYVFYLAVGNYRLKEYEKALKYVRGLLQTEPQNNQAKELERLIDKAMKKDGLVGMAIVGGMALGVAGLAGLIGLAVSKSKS
inactive: [1] 0.047 | [2] 0.021 | [3] 0.035 | [4] -0.081 | [5] -0.011

HPCAL1 (UniProt P37235)
inactive: [1] 0.007 | [2] -0.011 | [3] 0.047 | [4] -0.011 | [5] 0.032

FDFT1 (UniProt P37268)
active: [2] 0.319
inactive: [1] -0.064 | [3] 0.089 | [4] 0.109 | [5] -0.021

HBZ, A0A494C057
inactive: [1] -0.047

GMEB1 (UniProt Q9Y692)
inactive: [1] 0.02 | [2] 0.084 | [3] -0.007 | [4] 0.024 | [5] 0.022

GLYR1 (UniProt Q49A26)
inactive: [1] 0.147 | [2] 0.054 | [3] -0.016 | [4] 0.058 | [5] 0.067

GTF3C4 (UniProt Q9UKN8)
Chain of UniProt Q9UKN8 (Q9UKN8 whole entry, looked up): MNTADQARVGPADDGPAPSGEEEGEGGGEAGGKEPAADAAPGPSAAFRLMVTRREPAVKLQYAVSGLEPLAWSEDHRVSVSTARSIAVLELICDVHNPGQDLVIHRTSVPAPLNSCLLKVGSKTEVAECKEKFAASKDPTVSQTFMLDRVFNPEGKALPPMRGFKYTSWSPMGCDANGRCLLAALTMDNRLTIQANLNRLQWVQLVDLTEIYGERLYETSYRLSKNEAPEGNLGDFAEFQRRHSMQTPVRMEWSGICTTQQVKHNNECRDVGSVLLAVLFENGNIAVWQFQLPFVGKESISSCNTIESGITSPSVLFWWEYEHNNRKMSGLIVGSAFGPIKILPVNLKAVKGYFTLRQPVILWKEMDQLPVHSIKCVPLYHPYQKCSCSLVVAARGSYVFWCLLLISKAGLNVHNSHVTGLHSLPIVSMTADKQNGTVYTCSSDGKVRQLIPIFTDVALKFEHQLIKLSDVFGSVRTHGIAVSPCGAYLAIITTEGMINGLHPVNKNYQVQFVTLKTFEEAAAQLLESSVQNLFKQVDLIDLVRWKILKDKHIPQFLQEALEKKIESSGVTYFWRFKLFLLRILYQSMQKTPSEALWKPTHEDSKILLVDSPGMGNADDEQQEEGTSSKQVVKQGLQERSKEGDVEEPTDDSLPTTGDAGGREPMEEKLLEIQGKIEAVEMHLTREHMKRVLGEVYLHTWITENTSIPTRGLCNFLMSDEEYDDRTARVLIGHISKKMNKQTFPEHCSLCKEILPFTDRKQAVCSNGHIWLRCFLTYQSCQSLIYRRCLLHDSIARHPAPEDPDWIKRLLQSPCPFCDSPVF
inactive: [1] 0.027 | [2] 0.065 | [3] 0.143 | [4] 0.02 | [5] 0.025

FUNDC1 (UniProt Q8IVP5)
inactive: [1] 0.052

GALC (UniProt P54803)
Chain of UniProt P54803 (P54803 whole entry, looked up): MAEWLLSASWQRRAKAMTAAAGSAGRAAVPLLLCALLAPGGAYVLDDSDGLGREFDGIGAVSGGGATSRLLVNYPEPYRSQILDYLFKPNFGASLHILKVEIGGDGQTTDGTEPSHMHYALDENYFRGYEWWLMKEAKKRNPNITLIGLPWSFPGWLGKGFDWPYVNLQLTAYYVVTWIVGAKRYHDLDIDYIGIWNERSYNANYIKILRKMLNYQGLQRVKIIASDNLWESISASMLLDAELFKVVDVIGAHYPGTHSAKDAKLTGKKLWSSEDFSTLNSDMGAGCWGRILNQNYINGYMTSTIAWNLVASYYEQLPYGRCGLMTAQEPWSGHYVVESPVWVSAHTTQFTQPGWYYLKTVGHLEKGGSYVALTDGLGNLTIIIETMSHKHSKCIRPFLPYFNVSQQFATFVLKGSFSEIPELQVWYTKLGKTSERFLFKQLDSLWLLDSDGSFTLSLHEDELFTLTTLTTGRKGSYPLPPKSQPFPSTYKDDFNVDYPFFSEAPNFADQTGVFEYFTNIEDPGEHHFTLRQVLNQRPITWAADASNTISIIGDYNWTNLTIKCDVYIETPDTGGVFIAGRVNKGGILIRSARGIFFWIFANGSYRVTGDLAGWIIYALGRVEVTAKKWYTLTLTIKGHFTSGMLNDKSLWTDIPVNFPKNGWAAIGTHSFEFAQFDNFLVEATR
inactive: [1] 0.046 | [2] 0.055 | [3] 0.055 | [4] -0.043 | [5] 0.006

HDHD2 (UniProt Q9H0R4)
inactive: [1] -0.044 | [2] 0.006 | [3] -0.003 | [4] 0.03 | [5] -0.031

HIP1R (UniProt O75146)
Chain of UniProt O75146 (O75146 whole entry, looked up): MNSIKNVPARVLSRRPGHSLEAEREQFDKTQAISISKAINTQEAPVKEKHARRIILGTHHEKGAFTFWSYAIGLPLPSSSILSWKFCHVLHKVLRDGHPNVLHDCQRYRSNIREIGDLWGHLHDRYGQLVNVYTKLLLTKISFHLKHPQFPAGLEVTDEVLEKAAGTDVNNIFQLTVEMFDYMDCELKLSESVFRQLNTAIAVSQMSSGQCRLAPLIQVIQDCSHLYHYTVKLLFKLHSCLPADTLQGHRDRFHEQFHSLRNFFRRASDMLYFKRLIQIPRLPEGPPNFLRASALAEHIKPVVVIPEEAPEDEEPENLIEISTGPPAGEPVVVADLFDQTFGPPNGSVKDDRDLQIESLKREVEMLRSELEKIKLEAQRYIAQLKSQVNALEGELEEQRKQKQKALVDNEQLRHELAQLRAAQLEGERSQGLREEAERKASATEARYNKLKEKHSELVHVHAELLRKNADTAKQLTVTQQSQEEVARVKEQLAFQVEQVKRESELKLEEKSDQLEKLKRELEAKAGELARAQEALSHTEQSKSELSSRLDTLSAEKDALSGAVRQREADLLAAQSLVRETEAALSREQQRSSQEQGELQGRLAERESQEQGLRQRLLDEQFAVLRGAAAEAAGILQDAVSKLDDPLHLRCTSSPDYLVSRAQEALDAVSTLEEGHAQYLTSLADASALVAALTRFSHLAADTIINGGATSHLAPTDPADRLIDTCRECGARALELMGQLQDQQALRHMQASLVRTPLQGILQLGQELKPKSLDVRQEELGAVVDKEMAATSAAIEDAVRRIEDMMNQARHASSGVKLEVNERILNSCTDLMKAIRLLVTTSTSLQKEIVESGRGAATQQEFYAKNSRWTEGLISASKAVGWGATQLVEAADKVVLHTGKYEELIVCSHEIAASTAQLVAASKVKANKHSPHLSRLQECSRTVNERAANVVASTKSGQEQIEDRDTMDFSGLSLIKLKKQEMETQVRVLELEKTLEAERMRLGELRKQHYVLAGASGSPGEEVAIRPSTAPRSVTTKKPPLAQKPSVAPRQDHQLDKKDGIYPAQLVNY
inactive: [1] -0.038 | [2] 0.061 | [3] 0.1 | [4] -0.031 | [5] -0.02

IFT80 isoform 3 (UniProt Q9P2H3)
Chain of UniProt Q9P2H3 (Q9P2H3 whole entry, looked up): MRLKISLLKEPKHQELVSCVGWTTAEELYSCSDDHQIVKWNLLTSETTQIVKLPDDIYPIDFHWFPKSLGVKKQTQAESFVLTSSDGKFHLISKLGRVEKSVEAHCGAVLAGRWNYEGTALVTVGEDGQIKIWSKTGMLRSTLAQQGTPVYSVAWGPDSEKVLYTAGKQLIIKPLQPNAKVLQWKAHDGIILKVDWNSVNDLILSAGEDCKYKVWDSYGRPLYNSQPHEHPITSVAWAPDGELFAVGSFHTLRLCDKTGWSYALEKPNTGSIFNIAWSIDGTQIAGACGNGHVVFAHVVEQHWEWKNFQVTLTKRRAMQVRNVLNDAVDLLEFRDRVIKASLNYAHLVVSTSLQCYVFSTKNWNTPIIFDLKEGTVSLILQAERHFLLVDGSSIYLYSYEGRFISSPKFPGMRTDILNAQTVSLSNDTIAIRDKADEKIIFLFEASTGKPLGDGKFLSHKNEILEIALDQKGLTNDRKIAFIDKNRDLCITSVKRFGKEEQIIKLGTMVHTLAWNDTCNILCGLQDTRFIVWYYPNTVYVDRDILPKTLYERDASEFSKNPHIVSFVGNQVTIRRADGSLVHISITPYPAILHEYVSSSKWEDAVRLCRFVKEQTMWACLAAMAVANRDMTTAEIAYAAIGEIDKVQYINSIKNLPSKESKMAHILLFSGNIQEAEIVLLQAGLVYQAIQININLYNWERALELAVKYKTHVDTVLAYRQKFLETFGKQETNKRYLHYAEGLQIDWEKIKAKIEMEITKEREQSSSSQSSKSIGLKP
inactive: [1] -0.011 | [2] 0.052 | [3] 0.083 | [4] -0.036 | [5] -0.027

HAT1 (UniProt O14929)
inactive: [1] 0.009 | [2] -0.005 | [3] 0.007 | [4] -0.101 | [5] -0.05

HDAC10 (UniProt Q969S8)
inactive: [1] -0.061 | [2] -0.028 | [3] 0.07 | [4] 0.12 | [5] -0.051

HNRNPUL2 (UniProt Q1KMD3)
inactive: [1] 0.054 | [2] -0.05 | [3] -0.041 | [4] 0.105 | [5] 0.04

HADHA (UniProt P40939)
inactive: [1] -0.218 | [2] 0.254 | [3] 0.214 | [4] 0.256 | [5] -0.051

HNRNPH2 (UniProt P55795)
Chain of UniProt P55795 (P55795 whole entry, looked up): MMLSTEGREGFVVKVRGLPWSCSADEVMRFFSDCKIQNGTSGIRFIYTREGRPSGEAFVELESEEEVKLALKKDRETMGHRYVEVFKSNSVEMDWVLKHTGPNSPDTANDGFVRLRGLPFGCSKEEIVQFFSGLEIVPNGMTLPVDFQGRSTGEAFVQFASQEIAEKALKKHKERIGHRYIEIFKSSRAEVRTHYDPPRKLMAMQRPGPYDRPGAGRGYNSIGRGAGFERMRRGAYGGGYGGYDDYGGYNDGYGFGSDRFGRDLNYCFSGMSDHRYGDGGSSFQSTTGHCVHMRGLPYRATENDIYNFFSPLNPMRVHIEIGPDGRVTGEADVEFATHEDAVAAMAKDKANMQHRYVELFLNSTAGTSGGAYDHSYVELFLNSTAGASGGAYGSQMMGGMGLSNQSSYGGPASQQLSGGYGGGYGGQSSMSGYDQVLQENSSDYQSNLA
inactive: [1] -0.096 | [2] -0.037 | [3] 0.097 | [4] -0.035 | [5] -0.003

GLCCI1 (UniProt Q86VQ1)
inactive: [1] -0.088 | [2] -0.041 | [3] 0.137 | [4] 0.013 | [5] -0.075

FOXK1 (UniProt P85037)
inactive: [1] 0.104 | [2] -0.042 | [3] 0.253 | [4] -0.402 | [5] 0.049

GPAT4 (UniProt Q86UL3)
inactive: [1] 0.023 | [2] 0.046 | [3] 0.013 | [4] -0.046 | [5] -0.015

HP1BP3 (UniProt Q5SSJ5)
inactive: [1] 0.015 | [2] -0.04 | [3] 0.087 | [4] 0.142 | [5] 0.011

GATD1 (UniProt Q8NB37)
inactive: [1] -0.038 | [2] 0.043 | [3] 0.019 | [4] 0.019 | [5] 0.007

GSTP1 (UniProt P09211)
Chain of UniProt P09211 (P09211 whole entry, looked up): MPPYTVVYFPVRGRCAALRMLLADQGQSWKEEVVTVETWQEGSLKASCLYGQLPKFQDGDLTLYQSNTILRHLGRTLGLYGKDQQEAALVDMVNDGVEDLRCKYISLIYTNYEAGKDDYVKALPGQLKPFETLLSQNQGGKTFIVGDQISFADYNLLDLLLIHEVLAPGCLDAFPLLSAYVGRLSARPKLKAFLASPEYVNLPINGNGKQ
inactive: [1] -0.013 | [2] 0.039 | [3] 0.005 | [4] -0.013 | [5] -0.016

HSPA2 (UniProt P54652)
inactive: [1] 0.003
